PubChem BioAssay (EPA / NIEHS)
Calls of active or inactive are those of the source. How the source made its calls: active means hit-call score of the fitted dose curve at least 0.9, where 1 is the maximum; inactive means score below 0.9.

What was measured:
[1] = ATG_CRE_CIS: Attagene CIS-FACTORIAL HepG2 Assay for human cAMP Responsive Element (CRE) binding protein 3 (AID 2282926); conditions: HepG2 CRE cis-reporter, Attagene multiplexed mRNA; actives raise or lower the signal
Procedure, shortened: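 Transfected HepG2 were treated for 24 hours, then RNA was extracted and reporter cDNA amplified with sequence-specific primers. Labelled fragments were separated by capillary electrophoresis, and the CRE signal was fitted bidirectionally with DMSO as baseline.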

[2] = biological target: CCAAT/enhancer-binding protein beta (Homo sapiens) (UniProt P17676); assay: ATG_C_EBP_CIS: Attagene CIS-FACTORIAL HepG2 Assay for human CCAAT/Enhancer Binding Protein (C/EBP) beta (AID 2282927); conditions: HepG2 Attagene cis-factorial transcription factor reporter; actives raise or lower the signal
Procedure, shortened: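 HepG2, transient MRTU transfection, 24 h treatment. RT-PCR plus CE fluorescence; DMSO negative control, bidirectional fit.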

[3] = ATG_AP_1_CIS: Attagene CIS-FACTORIAL HepG2 Assay for human Activator Protein 1 (AP-1) (AID 2282931); conditions: HepG2 Attagene cis-factorial AP-1 reporter mRNA; actives raise or lower the signal
Procedure, shortened: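 Endogenous transcription-factor activity in human HepG2 liver cells is read through a cis-promoter reporter transcript, sampled 24 h after dosing. Detection uses RT-PCR with capillary electrophoresis; values come from bidirectional fitting relative to DMSO.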

[4] = ATG_AP_2_CIS: Attagene CIS-FACTORIAL HepG2 Assay for human Activator Protein 2 (AP-2) (AID 2282932); conditions: HepG2 AP-2 cis-reporter, Attagene transcription factor profiling; actives raise or lower the signal
Procedure, shortened: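 HepG2 cells transiently transfected with cis-element reporter units and exposed for 24 h. Reporter mRNA measured by RT-PCR, FAM labelling, HpaI digestion and capillary electrophoresis. Changes in either direction fitted relative to DMSO.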

[5] = ATG_BRE_CIS: Attagene CIS-FACTORIAL HepG2 Assay for human Bone Morphogenetic Protein (BMP) Response Element (BRE) (AID 2282933); conditions: HepG2 BMP response element reporter, Attagene transcription factor profiling; actives raise or lower the signal
Procedure, shortened: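 Transient MRTU transfection of human HepG2 liver cells; 24 h compound treatment; total RNA isolated, reverse-transcribed, PCR-amplified, 6-FAM labelled, HpaI-cut, capillary electrophoresis. DMSO = negative control/baseline, bidirectional fit.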

[6] = ATG_E_Box_CIS: Attagene CIS-FACTORIAL HepG2 Assay for human Enhancer Box (E-box) (AID 2282936); conditions: HepG2 E-box cis-reporter transcription, actives raise or lower the signal
Procedure, shortened: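 HepG2 cells transiently transfected with multiplexed cis-element reporter units, dosed 24 h; reporter mRNA quantified by RT-PCR, 6-FAM labelling, HpaI digestion and capillary electrophoresis. E-box (USF1) signal fitted bidirectionally vs DMSO.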

[7] = ATG_M_61_CIS: Attagene CIS-FACTORIAL HepG2 Assay for M61 Transcription Factor (Internal Marker) (AID 2282937); conditions: HepG2 Attagene CIS-FACTORIAL M61 internal marker reporter; actives raise or lower the signal
Procedure, shortened: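 Cells were transfected with reporter units under cis-regulatory promoters, treated with chemicals for 24 h, then lysed for RNA. Reporter transcripts were quantified by RT-PCR and capillary electrophoresis, and activity was fitted bidirectionally against DMSO.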

[8] = ATG_EGR_CIS: Attagene CIS-FACTORIAL HepG2 Assay for human Early Growth Response 1 (EGR1) (AID 2282938); conditions: HepG2 Attagene CIS-FACTORIAL EGR reporter mRNA; actives raise or lower the signal
Procedure, shortened: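 Endogenous TF activity in HepG2 liver cells was gauged through cis-promoter reporter constructs transiently transfected. After 24 h dosing, reporter mRNA was quantified by RT-PCR and capillary electrophoresis, and curves fitted in both directions versus DMSO.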

[9] = ATG_Ets_CIS: Attagene CIS-FACTORIAL HepG2 Assay for human Erythroblast Transformation Specific (ETS) (AID 2282941); conditions: HepG2 ETS cis-reporter transcription, actives raise or lower the signal
Procedure, shortened: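 After transient cis-reporter transfection, HepG2 cells receive test chemical for 24 h. Reporter mRNA levels, measured by RT-PCR and capillary electrophoresis fluorescence, are analysed bidirectionally relative to the DMSO baseline.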

[10] = ATG_FoxO_CIS: Attagene CIS-FACTORIAL HepG2 Assay for human Forkhead box O (FoxO) (AID 2282943); conditions: HepG2 Attagene cis-reporter, FoxO element, mRNA; actives raise or lower the signal
Procedure, shortened: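 Transfected HepG2 reporter cells exposed to test chemical for 24 h; reporter RNA measured by reverse transcription, PCR and fluorescent capillary electrophoresis; curves fitted for increases and decreases against DMSO.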

[11] = ATG_GATA_CIS: Attagene CIS-FACTORIAL HepG2 Assay for human GATA Binding Protein (AID 2282944); conditions: HepG2 GATA cis-element reporter, Attagene multiplex mRNA; actives raise or lower the signal
Procedure, shortened: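 Transient MRTU transfection, HepG2, 24 h compound exposure. Total RNA → oligo(dT) RT → PCR → 6-FAM primer extension → HpaI cut → CE. Bidirectional fit vs DMSO.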

[12] = ATG_M_32_CIS: Attagene CIS-FACTORIAL HepG2 Assay for M32 Transcription Factor (Internal Marker) (AID 2282949); conditions: HepG2 Attagene cis-factorial M32 reporter, mRNA; actives raise or lower the signal;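 further: background control marker of the multiplexed CIS panel rather than a real target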
Procedure, shortened: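 Fluorescent capillary electrophoresis peaks of HpaI-digested, FAM-labelled RT-PCR reporter products give the signal. Source: transiently transfected human liver HepG2 cells, 24 h after chemical dosing; bidirectional fitting against DMSO.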

[13] = ATG_M_06_CIS: Attagene CIS-FACTORIAL HepG2 Assay for M06 Transcription Factor (Internal Marker) (AID 2282950); conditions: HepG2 Attagene CIS-FACTORIAL M06 internal marker reporter; actives raise or lower the signal
Procedure, shortened: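 Read-out is fluorescence of labelled reporter cDNA fragments resolved by capillary electrophoresis after RT-PCR. Cells: HepG2 carrying transfected cis-promoter reporter units, treated 24 h. Gain or loss of signal fitted relative to DMSO.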

[14] = ATG_MRE_CIS: Attagene CIS-FACTORIAL HepG2 Assay for human Metal Responsive Element (MRE) (AID 2282954); conditions: HepG2 MRE cis-reporter transcription, Attagene multiplex; actives raise or lower the signal
Procedure, shortened: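 HepG2 cells transiently transfected with cis-element-driven reporter units; mRNA measured 24 h after dosing. Reporter transcripts quantified by RT-PCR, FAM labelling, HpaI digestion and capillary electrophoresis; bidirectional fit versus DMSO.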

[15] = biological target: Paired box protein Pax-6 (Homo sapiens) (UniProt P26367); assay: ATG_Pax6_CIS: Attagene CIS-FACTORIAL HepG2 Assay for human Paired Box 6 (PAX6) (AID 2282956); conditions: HepG2 CIS-FACTORIAL PAX6 reporter transcription, RNA readout; actives raise or lower the signal
Procedure, shortened: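 After twenty-four hours of chemical exposure, transfected HepG2 cells are harvested for RNA. Cis-promoter reporter transcripts are amplified, fluorescently labelled and sized by capillary electrophoresis, with gain and loss of signal scored against DMSO.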

[16] = ATG_PXRE_CIS: Attagene CIS-FACTORIAL HepG2 Assay for human Pregnane X Receptor Element (PXRE) (AID 2282957); conditions: HepG2 Attagene CIS-FACTORIAL PXRE reporter, mRNA; actives raise or lower the signal
Procedure, shortened: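 Multiplexed cis-reporter assay in transiently transfected human HepG2 cells; 24 h chemical exposure. Reporter transcripts quantified by RT-PCR with fluorescent labeling and capillary electrophoresis.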

[17] = biological target: Transcription factor Sp1 (Homo sapiens) (UniProt P08047); assay: ATG_Sp1_CIS: Attagene CIS-FACTORIAL HepG2 Assay for human Specificity Protein 1 (Sp1) (AID 2282961); conditions: HepG2 Sp1 cis-reporter transcription, actives raise or lower the signal
Procedure, shortened: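 Endogenous Sp1 activity was gauged in human liver HepG2 cells bearing transfected reporter units under a cis-regulating promoter. After 24 h dosing, reporter mRNA was quantified by RT-PCR with capillary electrophoresis, and activity fitted bidirectionally versus DMSO.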

[18] = ATG_SREBP_CIS: Attagene CIS-FACTORIAL HepG2 Assay for human Sterol Regulatory Element Binding (SREBP) (AID 2282962); conditions: HepG2 Attagene cis-factorial SREBP reporter, mRNA; actives raise or lower the signal
Procedure, shortened: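 Twenty-four hours after chemical dosing of transfected HepG2 cultures, reporter RNA was converted to cDNA, amplified, end-labelled with 6-FAM and resolved by capillary electrophoresis. Responses were fitted relative to DMSO.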

[19] = biological target: Signal transducer and activator of transcription 3 (Homo sapiens) (UniProt P40763); assay: ATG_STAT3_CIS: Attagene CIS-FACTORIAL HepG2 Assay for human Signal Transducer and Activator of Transcription 3 (STAT3) (AID 2282963); conditions: HepG2, Attagene cis-factorial STAT3 reporter transcription; actives raise or lower the signal
Procedure, shortened: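 HepG2 cells transiently transfected with multiple cis-element-driven reporter units report endogenous transcription factor activity. After 24 h compound exposure, reporter mRNA is measured by RT-PCR, 6-FAM labelling, HpaI digestion and capillary electrophoresis. Fitted bidirectionally versus DMSO.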

[20] = ATG_TAL_CIS: Attagene CIS-FACTORIAL HepG2 Assay for human TAL Basal Promoter (AID 2282966); conditions: HepG2 Attagene cis-factorial TAL promoter reporter; actives raise or lower the signal;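 further: background control endpoint measuring basal TAL promoter reporter mRNA not a specific factor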
Procedure, shortened: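 Steps: transfect HepG2 with multiple reporter transcription units; dose 24 h; isolate RNA, reverse-transcribe, PCR-amplify, label with 6-FAM, digest with HpaI; resolve by capillary electrophoresis. Bidirectional fitting against DMSO baseline.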

Measured: AC50

Sequence of CCAAT/enhancer-binding protein beta (Homo sapiens) (P17676 whole entry, looked up): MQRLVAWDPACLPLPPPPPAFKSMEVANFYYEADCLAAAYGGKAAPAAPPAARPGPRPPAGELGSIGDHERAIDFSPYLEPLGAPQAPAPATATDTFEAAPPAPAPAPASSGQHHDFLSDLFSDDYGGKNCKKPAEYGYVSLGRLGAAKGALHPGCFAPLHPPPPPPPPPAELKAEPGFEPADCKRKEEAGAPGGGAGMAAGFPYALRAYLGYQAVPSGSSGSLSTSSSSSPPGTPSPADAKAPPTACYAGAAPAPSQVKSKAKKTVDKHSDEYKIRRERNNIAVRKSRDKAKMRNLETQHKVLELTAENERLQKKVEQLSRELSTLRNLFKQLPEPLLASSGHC
Sequence of Paired box protein Pax-6 (Homo sapiens) (P26367 whole entry, looked up): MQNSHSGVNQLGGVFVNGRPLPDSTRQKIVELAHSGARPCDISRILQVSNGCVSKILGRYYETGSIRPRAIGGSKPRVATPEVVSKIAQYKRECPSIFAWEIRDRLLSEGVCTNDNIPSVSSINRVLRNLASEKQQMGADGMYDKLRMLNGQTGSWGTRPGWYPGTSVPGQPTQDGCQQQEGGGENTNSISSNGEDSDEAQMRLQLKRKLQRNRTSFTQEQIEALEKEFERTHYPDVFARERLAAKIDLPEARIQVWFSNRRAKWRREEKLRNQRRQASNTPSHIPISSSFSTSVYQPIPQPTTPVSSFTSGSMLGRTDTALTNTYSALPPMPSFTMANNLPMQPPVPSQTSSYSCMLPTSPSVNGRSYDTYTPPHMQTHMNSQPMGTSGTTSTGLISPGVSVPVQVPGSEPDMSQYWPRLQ
Sequence of Transcription factor Sp1 (Homo sapiens) (P08047 whole entry, looked up): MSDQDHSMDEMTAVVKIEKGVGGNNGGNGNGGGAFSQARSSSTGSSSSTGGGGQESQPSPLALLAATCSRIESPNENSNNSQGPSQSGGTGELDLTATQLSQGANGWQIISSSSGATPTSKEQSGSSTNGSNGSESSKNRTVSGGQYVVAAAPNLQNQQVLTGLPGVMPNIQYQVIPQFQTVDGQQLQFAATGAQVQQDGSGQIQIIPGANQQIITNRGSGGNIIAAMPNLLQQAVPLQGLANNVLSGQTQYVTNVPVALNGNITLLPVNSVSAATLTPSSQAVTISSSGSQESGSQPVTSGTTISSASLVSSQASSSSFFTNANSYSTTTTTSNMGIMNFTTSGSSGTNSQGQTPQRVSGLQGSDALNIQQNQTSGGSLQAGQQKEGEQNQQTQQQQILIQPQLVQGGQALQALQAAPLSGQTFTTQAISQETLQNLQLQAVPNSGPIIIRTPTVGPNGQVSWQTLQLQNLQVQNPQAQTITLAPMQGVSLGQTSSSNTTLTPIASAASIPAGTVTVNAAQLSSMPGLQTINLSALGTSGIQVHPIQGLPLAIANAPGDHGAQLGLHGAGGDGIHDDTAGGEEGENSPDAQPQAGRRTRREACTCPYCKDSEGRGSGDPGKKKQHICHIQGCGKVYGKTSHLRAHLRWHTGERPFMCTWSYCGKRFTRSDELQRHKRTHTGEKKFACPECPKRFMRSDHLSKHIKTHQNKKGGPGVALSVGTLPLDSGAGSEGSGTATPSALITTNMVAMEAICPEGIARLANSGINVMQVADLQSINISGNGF
Sequence of Signal transducer and activator of transcription 3 (Homo sapiens) (P40763 whole entry, looked up): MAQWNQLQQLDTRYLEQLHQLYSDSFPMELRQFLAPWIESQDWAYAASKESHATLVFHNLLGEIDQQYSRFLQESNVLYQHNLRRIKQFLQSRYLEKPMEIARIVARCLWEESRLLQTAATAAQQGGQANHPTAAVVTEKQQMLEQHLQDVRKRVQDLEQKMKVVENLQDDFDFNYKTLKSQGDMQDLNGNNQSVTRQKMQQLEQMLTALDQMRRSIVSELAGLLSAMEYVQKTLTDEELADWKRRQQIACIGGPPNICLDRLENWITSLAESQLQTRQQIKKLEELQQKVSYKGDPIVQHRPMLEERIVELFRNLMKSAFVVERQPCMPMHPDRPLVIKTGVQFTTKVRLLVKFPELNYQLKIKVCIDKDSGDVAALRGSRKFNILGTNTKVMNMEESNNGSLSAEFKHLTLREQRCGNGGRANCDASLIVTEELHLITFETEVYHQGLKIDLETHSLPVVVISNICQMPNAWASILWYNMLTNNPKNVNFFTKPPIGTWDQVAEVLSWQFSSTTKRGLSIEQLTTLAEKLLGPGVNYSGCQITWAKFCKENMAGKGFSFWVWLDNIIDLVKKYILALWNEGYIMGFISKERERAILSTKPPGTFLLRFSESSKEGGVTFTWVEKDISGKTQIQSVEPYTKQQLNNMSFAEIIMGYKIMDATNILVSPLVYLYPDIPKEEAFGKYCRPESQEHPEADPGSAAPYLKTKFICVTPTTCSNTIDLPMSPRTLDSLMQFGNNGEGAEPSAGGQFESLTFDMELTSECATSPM

O=C1NC(=O)[C@@H]2CC=CC[C@H]12
inactive: [1] | [2] | [3] | [4] | [5] | [6] | [7] | [8] | [9] | [10] | [11] | [12] | [13] | [14] | [15] | [16] | [17] | [18] | [19] | [20]

O=C1CCCCCCCCCCCCCC1
inactive: [1] | [2] | [4] | [5] | [6] | [7] | [8] | [9] | [10] | [11] | [12] | [13] | [14] | [15] | [18] | [19] | [20]
active: [3] 44.6 µM | [16] 9.14 µM | [17] 47.6 µM

CN1CCCC1
inactive: [1] | [2] | [3] | [4] | [5] | [6] | [7] | [8] | [9] | [10] | [11] | [12] | [13] | [14] | [15] | [16] | [17] | [18] | [19] | [20]

C=CC(C)(CCC=C(C)C)OC(=O)c1ccccc1 (stereo not given)
active: [3] 127 µM | [14] 177 µM | [16] 6.33 µM
inactive: [1] | [2] | [4] | [5] | [6] | [7] | [8] | [9] | [10] | [11] | [12] | [13] | [15] | [17] | [18] | [19] | [20]

CCOC(=O)CC(=O)OCC
inactive: [1] | [2] | [3] | [4] | [5] | [6] | [7] | [8] | [9] | [10] | [11] | [12] | [13] | [14] | [15] | [16] | [17] | [18] | [19] | [20]

O=C1NC(=O)C2CC=CCC12 (stereo not given)
inactive: [1] | [2] | [3] | [4] | [5] | [6] | [7] | [8] | [9] | [10] | [11] | [12] | [13] | [14] | [15] | [16] | [17] | [18] | [19] | [20]

CCCCOC(=O)COc1ccc(Cl)cc1Cl
inactive: [1] | [2] | [3] | [4] | [5] | [6] | [7] | [8] | [9] | [10] | [11] | [12] | [13] | [14] | [15] | [16] | [17] | [18] | [19] | [20]
